“And” between values parts separate entries of the source, which are not always exact repeats. Identical values can stand only once. About 2,000 (36%) of roughly 5,500 compounds were called active. Inconclusive results (about 18%) are left out. Rule as the data show it: active = normalized growth mostly below about 0.91 (no sharp cut-off); inconclusive = no clear call, values can overlap the other calls; inactive = mostly above about 0.92. This is one part of the list.
Experiment: chemical genetic growth profiling, strain panel (AID 1159580);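 also: tested at 20 µM; growth read once vehicle control cultures reached saturation at 30 °C; 1 = growth at the plate median or of vehicle wells; lower values mean less growth of the strain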
Settings: growth OD

Measured: normalized growth

ClC1=C(Cl)C2(Cl)C3C4CC(C5OC45)C3C1(Cl)C2(Cl)Cl (configuration not stated)
inactive: S. cerevisiae deletion strains, locus YAL013W, strain DEP1, active compounds read low 0.992 | S. cerevisiae deletion strains, locus YBR021W, strain FUR4, active compounds read low 0.948 and 0.959 | S. cerevisiae deletion strains, locus YBR229C, strain ROT2, active compounds read low 0.997 and 1 | S. cerevisiae deletion strains, locus YCL029C, strain bik1, active compounds read low 0.967 and 1.02 | S. cerevisiae deletion strains, locus YDL035C, strain GPR1, active compounds read low 0.981 and 0.974 | S. cerevisiae deletion strains, locus YDL074C, strain BRE1, active compounds read low 1.03 | S. cerevisiae deletion strains, locus YDL101C, strain DUN1, active compounds read low 0.993 and 1 | S. cerevisiae deletion strains, locus YDL134C, strain PPH21, active compounds read low 0.998 and 0.988 | S. cerevisiae deletion strains, locus YDL185W, strain tfp1, active compounds read low 0.996 and 1.03 | S. cerevisiae deletion strains, locus YDL192W, strain arf1, active compounds read low 0.986 and 1.01 | S. cerevisiae deletion strains, locus YDR101C, strain arx1, active compounds read low 0.973 and 1.01 | S. cerevisiae deletion strains, locus YDR150W, strain NUM1, active compounds read low 1 and 0.976 | S. cerevisiae deletion strains, locus YDR162C, strain NBP2, active compounds read low 0.999 and 0.969 | S. cerevisiae deletion strains, locus YDR318W, strain mcm21, active compounds read low 0.983 and 1.01 | S. cerevisiae deletion strains, locus YDR388W, active compounds read low 0.97 and 1.01 | S. cerevisiae deletion strains, locus YDR502C, strain sam2, active compounds read low 0.983 and 1 | S. cerevisiae deletion strains, locus YEL061C, strain CIN8, active compounds read low 1 | S. cerevisiae deletion strains, locus YER110C, active compounds read low 0.971 and 1.02 | S. cerevisiae deletion strains, locus YER155C, strain BEM2, active compounds read low 0.982 and 1.01 | S. cerevisiae deletion strains, locus YER167W, strain BCK2, active compounds read low 0.976 and 0.99 | S. cerevisiae deletion strains, locus YGL078C, strain dbp3, active compounds read low 0.978 and 1.01 | S. cerevisiae deletion strains, locus YGL086W, strain mad1, active compounds read low 0.983 and 1.01 | S. cerevisiae deletion strains, locus YGL248W, strain PDE1, active compounds read low 1 and 1.01 | S. cerevisiae deletion strains, locus YGR078C, strain PAC10, active compounds read low 1 and 1.01 | S. cerevisiae deletion strains, locus YGR135W, strain pre9, active compounds read low 0.988 and 0.995 | S. cerevisiae deletion strains, locus YGR229C, strain SMI1, active compounds read low 0.971 | S. cerevisiae deletion strains, locus YGR252W, strain gcn5, active compounds read low 0.968 and 0.972 | S. cerevisiae deletion strains, locus YHR030C, strain SLT2, active compounds read low 0.99 and 1.04 and 1.01 | S. cerevisiae deletion strains, locus YHR079C, strain IRE1 (second series), active compounds read low 0.971 and 1.01 | S. cerevisiae deletion strains, locus YHR079C, strain IRE1, active compounds read low 1.01 | S. cerevisiae deletion strains, locus YHR094C, strain hxt1, active compounds read low 0.974 and 1.01 | S. cerevisiae deletion strains, locus YHR129C, strain ARP1, active compounds read low 0.998 and 1.02 | S. cerevisiae deletion strains, locus YHR200W, strain rpn10, active compounds read low 0.978 and 1.02 | S. cerevisiae deletion strains, locus YIL066C, strain RNR3, active compounds read low 1 and 0.968 | S. cerevisiae deletion strains, locus YIL073C, strain SPO22, active compounds read low 0.919 and 1.08 | S. cerevisiae deletion strains, locus YIL125W, strain kgd1, active compounds read low 0.985 and 1.01 | S. cerevisiae deletion strains, locus YIR030C, strain dcg1, active compounds read low 0.979 and 1.02 | S. cerevisiae deletion strains, locus YJL095W, strain BCK1, active compounds read low 1.02 and 1.05 and 1.06 | S. cerevisiae deletion strains, locus YJL134W, strain LCB3, active compounds read low 0.982 and 1.01 | S. cerevisiae deletion strains, locus YJL168C, strain set2, active compounds read low 0.98 and 1.01 | S. cerevisiae deletion strains, locus YJL187C, strain SWE1 (second series), active compounds read low 0.991 and 1.02 | S. cerevisiae deletion strains, locus YJR043C, strain POL32, active compounds read low 0.975 and 0.987 | S. cerevisiae deletion strains, locus YJR066W, strain TOR1, active compounds read low 0.962 | S. cerevisiae deletion strains, locus YJR075W, strain HOC1, active compounds read low 1 and 1.03 | S. cerevisiae deletion strains, locus YKL009W, strain mrt4, active compounds read low 0.988 and 1.01 | S. cerevisiae deletion strains, locus YKL068W, active compounds read low 0.986 and 1 | S. cerevisiae deletion strains, locus YKL085W, strain MDH1 (second series), active compounds read low 0.983 and 0.995 | S. cerevisiae deletion strains, locus YKL085W, strain MDH1, active compounds read low 0.983 and 0.995 | S. cerevisiae deletion strains, locus YKL190W, strain CNB1, active compounds read low 1 and 0.986 | S. cerevisiae deletion strains, locus YKR001C, strain vps1, active compounds read low 0.98 and 1.02 | S. cerevisiae deletion strains, locus YLR039C, strain RIC1, active compounds read low 0.975 and 1.15 | S. cerevisiae deletion strains, locus YLR058C, strain SHM2, active compounds read low 0.984 and 1.02 | S. cerevisiae deletion strains, locus YLR102C, strain apc9, active compounds read low 0.984 and 1.01 | S. cerevisiae deletion strains, locus YLR113W, strain HOG1, active compounds read low 0.937 | S. cerevisiae deletion strains, locus YLR262C, strain YPT6, active compounds read low 0.953 and 1.24 | S. cerevisiae deletion strains, locus YLR268W, strain sec22, active compounds read low 0.977 and 1.02 | S. cerevisiae deletion strains, locus YLR330W, strain CHS5, active compounds read low 0.996 and 1.01 | S. cerevisiae deletion strains, locus YLR342W, strain FKS1 (second series), active compounds read low 0.984 and 0.998 | S. cerevisiae deletion strains, locus YLR371W, strain rom2, active compounds read low 0.97 and 1.02 | S. cerevisiae deletion strains, locus YLR418C, strain cdc73, active compounds read low 0.964 and 0.976 | S. cerevisiae deletion strains, locus YML016C, strain PPZ1, active compounds read low 0.996 and 1 | S. cerevisiae deletion strains, locus YML032C, strain rad52, active compounds read low 0.967 and 0.998 | S. cerevisiae deletion strains, locus YML124C, strain tub3, active compounds read low 0.973 and 1.01 | S. cerevisiae deletion strains, locus YMR078C, strain ctf18, active compounds read low 0.973 and 1.01 | S. cerevisiae deletion strains, locus YMR223W, strain ubp8, active compounds read low 0.975 and 1.01 | S. cerevisiae deletion strains, locus YMR263W, strain SAP30, active compounds read low 1.01 | S. cerevisiae deletion strains, locus YMR307W, strain GAS1, active compounds read low 0.909 and 0.97 | S. cerevisiae deletion strains, locus YNL067W, strain RPL9B, active compounds read low 0.999 and 1.04 | S. cerevisiae deletion strains, locus YNL128W, strain TEP1, active compounds read low 0.994 and 1.02 | S. cerevisiae deletion strains, locus YNL153C, strain GIM3, active compounds read low 0.999 and 1.03 | S. cerevisiae deletion strains, locus YNL183C, strain NPR1, active compounds read low 0.948 | S. cerevisiae deletion strains, locus YNL233W, strain BNI4, active compounds read low 0.994 and 1.06 | S. cerevisiae deletion strains, locus YNL250W, strain rad50, active compounds read low 0.965 and 1 | S. cerevisiae deletion strains, locus YNL271C, strain bni1, active compounds read low 0.975 and 1.01 | S. cerevisiae deletion strains, locus YNL298W, strain CLA4, active compounds read low 0.97 and 1.01 | S. cerevisiae deletion strains, locus YNL307C, strain MCK1, active compounds read low 0.947 and 1.02 | S. cerevisiae deletion strains, locus YNL322C, strain KRE1, active compounds read low 0.998 | S. cerevisiae deletion strains, locus YNR052C, strain pop2, active compounds read low 0.965 and 1.01 | S. cerevisiae deletion strains, locus YOL006C, strain TOP1, active compounds read low 1.01 | S. cerevisiae deletion strains, locus YOL012C, strain htz1 0.925 and 0.987 | S. cerevisiae deletion strains, locus YOL147C, strain pex11, active compounds read low 0.966 and 1.02 | S. cerevisiae deletion strains, locus YOR061W, strain CKA2, active compounds read low 0.998 and 1 | S. cerevisiae deletion strains, locus YOR069W, strain VPS5, active compounds read low 0.995 and 1.01 | S. cerevisiae deletion strains, locus YOR136W, strain idh2, active compounds read low 0.974 and 1.02 | S. cerevisiae deletion strains, locus YOR144C, strain elg1, active compounds read low 0.97 and 1 | S. cerevisiae deletion strains, locus YOR184W, strain ser1, active compounds read low 0.967 and 1.01 | S. cerevisiae deletion strains, locus YOR231W, strain MKK1, active compounds read low 1.04 | S. cerevisiae deletion strains, locus YOR316C, strain cot1, active compounds read low 0.976 and 1.01 | S. cerevisiae deletion strains, locus YPL055C, strain LGE1, active compounds read low 0.999 | S. cerevisiae deletion strains, locus YPL241C, strain CIN2, active compounds read low 0.999 and 1.01 | S. cerevisiae deletion strains, locus YPL256C, strain CLN2, active compounds read low 1.04 | S. cerevisiae deletion strains, locus YPR119W, strain clb2, active compounds read low 0.974 and 1.01 | S. cerevisiae deletion strains, locus YPR141C, strain kar3, active compounds read low 0.969 and 1.01 | S. cerevisiae deletion strains, locus YPR163C, strain tif3, active compounds read low 0.961 and 1.01 | S. cerevisiae deletion strains, locus YPR167C, strain met16, active compounds read low 0.983 and 1.01 | S. cerevisiae deletion strains, strain wtn01, active compounds read low 0.971 and 1.03 | S. cerevisiae strains, strain wild type, active compounds read low 0.994 and 1.01

From PubChem BioAssay AID1159580 (chemical genetic matrix, 2015)
